# Results published in PubChem BioAssay (NCI).
# The panel holds about 83,000 compounds, 20% with a hit somewhere; the sample as a whole holds those more often.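 Cell lines were cultured in 96-well plates, exposed to a single compound concentration, and assessed for percent growth 48 hours later.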 Values without a mark were called inactive. Calls of active or inactive are those of the source. The calls were made as follows: active = growth percent below 10; inactive = the rest.
# Test system: SF-268 CNS
# Experiment: NCI-60 one-dose screen, 48 h (100 = growth as untreated, 0 = no growth, -100 = all killed)
# Conditions: 10 µM unless noted
row,Structure (SMILES),growth
1,COc1cc(C(=O)n2nc(N3CCN(C)CC3)c3cc(N)ccc32)cc(OC)c1OC,47.2%
2,O=C1N[C@@H]2NC(=[N+]3CCOCC3)N[C@@H]2N1,100%
3,N#Cc1c(N)nnn1Cc1cc(=O)oc2c1ccc1ccccc12,98%
4,COc1cc(OC)cc(C2=C3CC[C@@H]4[C@H](CC[C@]5(C)C(=O)CC[C@@H]45)C3=CC3C(O)c4cccnc4N4C(=O)COC234)c1 (stereo not given in full),92.8%
5,C=C(C)[C@@H]1CC[C@]2(C(=O)N3CCN(C)CC3)CC[C@]3(C)[C@H](CC[C@@H]4[C@@]5(C)CC(=C/c6ccncc6)/C(=N/O)C(C)(C)[C@@H]5CC[C@]43C)[C@@H]12,63%
6,CN1CCN(Cc2ccc3c(NNC(=O)c4ccccc4)nc4cc(F)ccc4n23)CC1,19.9%
7,CCOC(=O)c1c2c(n3ccc(C)cc13)C(=O)c1ccccc1C2=O,96.3%
8,CCCC(=O)NC(c1ccc2c(c1)OCO2)c1ccc2cccnc2c1O (stereo not given),15.8%
9,Cc1nc2sc(C(=O)Nc3ccccc3)c(N)c2cc1C(=O)c1ccccc1,47.8%
10,COC(=O)c1ccc2c(c1)C(=O)c1c-2n(CCCN)c(=O)c2cc([N+](=O)[O-])ccc12,-87.2% (active)
11,CO[C@]12C=C/C(=C(/C(=O)OCc3cccnc3)C(=O)CCCCCCCC[C@@]3(OC)C=C/C(=C(/C(=O)OCc4cccnc4)C(=O)CCCCCCCC1)O3)O2,9% (active)
12,Brc1c2c(c(Br)c3ccccc13)CCCC2,104%
13,Cc1cc2c([nH]1)CSc1cc(S(=O)(=O)c3ccccc3)c(=O)[nH]c1-2,22.1% [100 µM]
14,CC1=C(Nc2ccc(N3CCN(C)CC3)cc2)C(=O)c2cncnc2C1=O,102%
15,CCCCCCC1(C)NCCO1 (stereo not given),93.6%
16,C#CCOc1cccc(Nc2ncnc3ccc(NC(=O)CCl)cc23)c1,-8.71% (active)
17,COc1ccc(C(=O)C2C(c3ccc(OC)cc3)CN(C)C23C(=O)Nc2ccccc23)cc1 (stereo not given),89.7%
18,CCN(CC)CCNC(=O)c1cn2ncnc(Oc3ccc(NC(=O)Nc4ccc(Cl)c(C(F)(F)F)c4)c(F)c3)c2c1C,43.1%
19,CC(=O)OCc1nc(C#N)c(N(C)C)o1,99.6%
20,CN[C@]12CC3(C=CC(=O)C=C3)O[C@@]1(Cc1ccc(OC)cc1)N(C)C(=O)N2,66.4%

row,Structure (SMILES),growth
1,C=C(CNCCc1ccc(O)cc1)[C@@H]1CC[C@]2(CO)CC[C@]3(C)[C@H](CC[C@@H]4[C@@]5(C)CCC(NCCO)C(C)(C)[C@@H]5CC[C@]43C)[C@@H]12 (stereo not given in full),-62.4% (active)
2,O=C1/C(=C\c2cn(-c3ccccc3)nc2-c2ccc(-c3cccs3)cc2)CCc2ccccc21,70.5%
3,Cc1ccc(-c2nn(-c3ccccc3)cc2C=C2C(=O)ON=C2C(C)C)cc1,94.8%
4,CC/C(=C(/c1ccc(Cl)cc1)c1ccc(OCCN2CCCC2)cc1)c1ccc(OC)cc1,87.1%
5,Cc1c(-c2nc3ccc(F)cc3c(=O)[nH]2)c2ccccc2n1C,54.1%
6,COC1=CC(c2ccc[nH]2)=N/C1=C\c1[nH]c(C)c(C(=O)OCc2ccccc2)c1C,0.9% (active)
7,COc1ccc(C/C(C)=C(/c2ccc(OCCN3CCCCC3)cc2)c2ccc(OC(=O)NCc3ccccc3)cc2)cc1,-76.6% (active)
8,CC(C)N1CN2C(=S)NC3C2N(C1)C(=S)N3C (stereo not given),96%
9,CCCCN[C@H]1CC[C@@]2(C)[C@@H](CC[C@@]3(C)[C@H]2[C@H](O)C[C@H]2/C(=C(\CCC=C(C)C)C(=O)OC)[C@@H](OC(C)=O)C[C@@]23C)[C@@H]1C,100%
10,O=[N+]([O-])c1ccc(-c2nc(N3CCOCC3)c3c4c(sc3n2)CCCC4)cc1,94.8%
11,COc1cc(N2C(=O)[C@H](O)C2c2ccc(SC)cc2)cc(OC)c1OC (stereo not given in full),28.1%
12,C#Cc1ccc(NC(=O)c2ccc(/C=C/C(=O)c3nccn3C)cc2)cc1,-28.9% (active)
13,Cc1nnc(NC(=O)c2nc(S(=O)(=O)Cc3ccc(F)cc3)ncc2Cl)s1,90.5%
14,Cc1ccccc1/C=C1\CN(C(=O)OC(C)(C)C)C/C(=C\c2ccccc2C)C1=O,2.68% (active)
15,C[C@]12C=CC(=O)C=C1CCC1C2[C@@H](O)C[C@@]2(C)C1CC[C@]2(O)C(=O)COC(=O)CCC(=O)O (stereo not given in full),105%
16,O=C(Cn1c2c(c3ccccc31)CCCC2)Nc1ccc(-c2nc3ccccc3s2)cc1,97.6%
17,Cc1cc(Cl)ccc1Nc1nc(C(F)(F)F)ccc1C(=O)N/N=C/c1ccc([N+](=O)[O-])cc1,13.8%
18,O=C(Nn1c2c(sc1=NCc1ccccc1)C(=O)c1ccccc1C2=O)c1cc2ccc1CCc1ccc(cc1)CC2,58.6%
19,CC(C)c1ccc(COCc2cc(CN3CCCC3)c(O)c3ncccc23)cc1,8.66% (active)
20,Cn1cccc1C(=O)C1C(c2cccc([N+](=O)[O-])c2)C2C3CCCCC3CN2C12C(=O)Nc1ccc(Cl)cc12 (stereo not given),52.3%
